# Several values for one entry are separate records, joined by “and”; a condition that tells them apart may be missing. Equal values may be shown once. Records with an inconclusive call do not appear. Entries that show only a call come without a potency. A structure can be active in one record and inactive in another. Activity calls are given as the source filed them. The call rests on the fitted dose curve; in most records, active means well fitted activation curve with a large enough effect in the repeat runs; inconclusive means weak or mixed curves; inactive means flat fitted curve, though single readings scatter.
# Test: A CellTox Green Cytotoxicity Assay to monitor cytotoxicity in HepG2 cells - 24 hour (AID 1224878); further: nearly all actives have a fitted effect of over 45% in size
# Conditions: CellTox Green fluorescence; series mostly up to 76.8 µM
# Description: National Center for Advancing Translational Sciences [NCATS]
# NIH Chemical Genomics Center [NCGC]
# U.S. Environmental Protection Agency [EPA]
# National Institutes of Environmental Health Sciences [NIEHS]
# National Toxicology Program [NTP]
# Cell-based models are critical for drug discovery. Determining the natural cytotoxic effects resulting from test compounds is an essential research activity. A CellTox Green Cytotoxicity Assay to monitor cytotoxicity in real time of continues cell culture during 40 hours of the compound treatment was used to screen Tox21 10K library compounds in HepG2 cells. CellTox Green Cytotoxicity Assay is a nonlytic, homogeneous, biofluorescent method to measure cytotoxicity in cell culture after experimental manipulation. The assay system uses a proprietary asymmetric cyanine dye that is excluded from viable cells but preferentially stains the dead cell's DNA. […] Viable cells produce no appreciable increases in fluorescence. Therefore, the fluorescence signal produced by the binding interaction with dead cell DNA is proportional to cytotoxicity.
# The mixture of HepG2 cell suspension and reagents were dispensed at 600cells/6 ul/well in 1536-well tissue culture treated black solid bottom plates using a Multidrop dispenser. After the assay plates were incubated at a 37 C/5% CO2 incubator for 5 hours, 23 nL of compounds dissolved in DMSO, positive and negative controls was transferred to the assay plate by a pintool work station. The plates were incubated at 37 C for 40 hours. The fluorescence intensity were measured at 0h, 8h, 16h, 24h, 32h and 40h time points using ViewLux plate reader during compound treatment.
# Potency means the concentration at half of the fitted maximal effect.
row,SMILES,Potency
1,CC/C=C(\C(=O)N[C@@H]1C(=O)N2C(C(=O)OCOC(=O)C(C)(C)C)=C(COC(N)=O)CS[C@H]12)c1csc(N)n1,inactive
2,Cc1nnc(NS(=O)(=O)c2ccc(N)cc2)s1,inactive
3,Nc1cccc(N)n1,inactive
4,O=[N+]([O-])c1ccccc1C(F)(F)F,inactive
5,CCOC(=O)CC(=O)OCC,inactive
6,CC(CN1c2ccccc2Sc2ccccc21)N(C)C (stereo not given),49 µM (active) and 23.9 µM (active)
7,CCOC(=O)c1ccc(O)cc1,inactive
8,CO[Si](CCCNCCN)(OC)OC,inactive and 49 µM (active)
9,CC(=O)OC[C@H]1O[C@@](COC(C)=O)(O[C@H]2O[C@H](COC(C)=O)[C@@H](OC(C)=O)[C@H](OC(C)=O)[C@H]2OC(C)=O)[C@@H](OC(C)=O)[C@@H]1OC(C)=O,inactive
10,C=CC(C)(C)C,inactive
11,O=C1C(N(CO)C(=O)NCO)N(CO)C(=O)N1CO (stereo not given),inactive
12,OCc1ccc(Cl)cc1Cl,inactive
13,NC(=O)c1ncn([C@@H]2O[C@H](CO)[C@@H](O)[C@H]2O)n1,inactive
14,NCCNCCNCCN,inactive
15,COc1c(Cl)ccc(Cl)c1C(=O)O,inactive
16,CS(=O)(=O)c1ccc(Cl)cc1,inactive
17,O=c1n(CCCN2CCN(c3cccc(Cl)c3)CC2)nc2ccccn12,inactive
18,CC(C)(C)NC[C@H](O)COc1nsnc1N1CCOCC1,inactive
19,CC(C)=CCC/C(C)=C/C=O,inactive
20,Brc1ccc(Oc2ccc(Br)cc2)cc1,inactive

row,SMILES,Potency
1,Cc1cc(CC(=O)O)n(C)c1C(=O)c1ccc(Cl)cc1,inactive
2,OCC(CO)(CO)CO,inactive
3,CCCOC(=O)NCCCN(C)C,inactive
4,Cc1ncc(CO)c(CO)c1O,inactive
5,COCN(COC)c1nc(N(COC)COC)nc(N(COC)COC)n1,inactive
6,C[Si](C)(C)N[Si](C)(C)C,inactive
7,CC(=O)Nc1ccc(CC(=O)O)cc1,inactive
8,Cc1cccc(C)c1[N+](=O)[O-],inactive
9,Cc1ccc(Cl)cc1,inactive
10,Nc1cccc(C(F)(F)F)c1,inactive
11,CC(=O)OC(C)(C)C1CC=C(C)CC1 (stereo not given),inactive
12,CCCCCCC(=O)O,inactive
13,O=C(c1ccccc1)c1ccc(O)c(O)c1O,inactive
14,CN1CCCC1=O,inactive
15,NC(=O)NC(N)=O,inactive
16,N#CCC(=O)O,inactive
17,CC/C(C)=N/O,inactive
18,CC1=CC(=O)CC(C)(C)C1,inactive
19,O=C1O[C@H]([C@H](O)CO)C(O)=C1O,inactive
20,CN1Cc2c(N)cccc2C(c2ccccc2)C1 (stereo not given),inactive

# — PubChem BioAssay (Tox21)
